Sampled rows, rich in hits. Any-hit rate of the full collection: about 14%.
Giardia FBPA inh – inhibitors of Giardia lamblia fructose-1,6-bisphosphate aldolase; purified Giardia FBPA; Potency, µM (highest dose often 59.6 µM), without a hit: at the highest dose activity, negative = inhibition, actives largely listed as inhibitors; 0.71% of 290,000 active; also: potency is read from the fitted curve at half-maximal effect; nearly all actives have a fitted effect of over 55% in size
Target sequence (A8B2U2 whole entry, looked up): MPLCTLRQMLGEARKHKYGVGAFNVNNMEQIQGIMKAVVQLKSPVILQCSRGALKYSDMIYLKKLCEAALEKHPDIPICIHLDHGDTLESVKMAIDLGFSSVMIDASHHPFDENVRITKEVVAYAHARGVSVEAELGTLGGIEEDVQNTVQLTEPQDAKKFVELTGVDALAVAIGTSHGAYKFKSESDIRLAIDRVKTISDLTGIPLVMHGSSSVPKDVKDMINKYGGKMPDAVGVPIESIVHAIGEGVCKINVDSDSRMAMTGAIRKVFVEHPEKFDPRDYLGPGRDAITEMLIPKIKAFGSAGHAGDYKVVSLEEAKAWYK
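40 nM FBPA preincubated 10 min at RT with compound (up to 57.5 uM final), then substrate plus GAPDH/TPI/NAD/arsenate coupling and diaphorase/resazurin added. Fluorescence read after 20 min at RT, 525/598 nm.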
Pf growth 96h – P. falciparum growth inhibition at 96 hours; P. falciparum luciferase reporter growth, 96 h; Potency, µM (titrated, usually from 28.7 µM), for inactives: at the top dose activity change, negative = inhibition, actives largely listed as inhibitors; 6.9% of 320,000 active; also: potency is read from the fitted curve at half-maximal effect
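Infected RBCs, 2% Hct / 0.05% parasitemia final; luciferase-reporter P. falciparum; cpd 96 h, 37 C, 5% CO2; luciferase detection reagent; luminescence.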
Pf growth 48h – P. falciparum growth inhibition at 48 hours (one generation); Potency, µM (doses to about 28.7 µM), for inactives: top-dose activity change, negative = inhibition, usual class: inhibitors; 5.9% of 310,000 active; P. falciparum luciferase growth in erythrocytes, 48 h; also: potency is read from the fitted curve at half-maximal effect
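Compounds are pin-transferred into medium, infected erythrocytes (2% hematocrit, 0.1% parasitemia final) are added, and plates sit one parasite generation at 37 C in 5% CO2. Detection reagent is then added and luminescence measured.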
HCMV inh – human cytomegalovirus inhibition | HFF cells, HCMV-luciferase reporter, 72 h; hits give low values | activity change, negative = inhibition, % at 57.5 µM | 4.5% of 410,000 active; in the data active = activity change below about -60%; inconclusive = no clear call, values can overlap the other calls; inactive = above about -39%
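HFF cells seeded 16 h at 37C, treated with compounds, infected with luciferase-reporter HCMV at MOI 1 PFU/cell; luciferase read at 72 h post infection, normalized to buffer-only and Salinomycin controls.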
Sm TGR block – blocks Schistosoma mansoni thioredoxin glutathione reductase; Q962Y6; purified TGR, DTNB reduction, TNB absorbance 405 nm; Potency, µM (titrated, usually from 114 µM), for the others: at the top dose activity change, negative = inhibition, hits mostly inhibitors; 3% of 360,000 active; also: potency is read from the fitted curve at half-maximal effect; nearly all actives have a fitted effect of over 60% in size
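TGR 20 nM + NADPH 100 uM (dispensed conc.), cpd preinc 15 min RT; start with NADPH (500 uM addition) then DTNB (15 mM addition). Kinetic TNB absorbance, 405 nm filter. Four-parameter Hill fit across titration.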
An asterisk follows results filed as active; [ ] = another dose, or the depositor's remark. Unless noted, calls follow the shape of the dose curve; as a rule, active = well fitted curve in the direction sought with a large enough effect; inconclusive = small, poorly fitted or top-dose-only effect, or another doubt; inactive = no such curve, though single readings can be large; an effect the other way counts as inactive or inconclusive. % is scaled to controls: 0 for no effect and ±100 for the full control effect.

Screening COc1ccc(N/C=C2\CCc3ccccc3C2=O)cc1 returned Giardia FBPA inh 11µM*, Pf growth 96h 14%, Pf growth 48h 35%, HCMV inh -18 and Sm TGR block 40µM*.
`Cc1cccc(C)c1OCc1cc(C(=O)N2CCC(c3ccncc3)CC2)no1` gave Pf growth 96h -19%, Pf growth 48h -1%, HCMV inh inconclusive and Sm TGR block -21%.
Screening Cc1ccc(S(=O)(=O)N(CC(O)CN(C)C)c2ccccc2)cc1 (centres undefined) returned Giardia FBPA inh 4%, Pf growth 96h 2.6µM*, Pf growth 48h -16%, HCMV inh 22 and Sm TGR block -10%.
CN(CCc1ccc(Cl)c(Cl)c1)CCN1CCCCCC1 was read as Giardia FBPA inh -11%.
For CCOC(=O)c1c(NC(=O)OC)sc(C(=O)N(CC)CC)c1C the results were Giardia FBPA inh -1%, Pf growth 96h inconclusive, Pf growth 48h 5.9µM*, HCMV inh -4 and Sm TGR block -1%.
COc1cccc(C2C(=O)N(C3CCCCC3)CC(=O)N2Cc2ccc(Cl)cc2)c1 (centres undefined) was read as HCMV inh -68* and Sm TGR block 10%.
For Oc1ccccc1Nc1nc(NCc2ccco2)c2ccccc2n1 the results were Giardia FBPA inh -10%, Pf growth 96h 2.1µM*, Pf growth 48h inconclusive, HCMV inh 0 and Sm TGR block -1%.
For O=C1C[C@H](c2ccccc2Cl)N1S(=O)(=O)c1ccccc1[N+](=O)[O-] the results were Giardia FBPA inh 11%.
O=C(NCc1nc2ccccc2[nH]1)C1=C[C@H](c2ccccc2)C[C@H](OCc2ccc(CO)cc2)O1 was read as Giardia FBPA inh -30%, Pf growth 96h 1.7µM*, Pf growth 48h 1µM*, HCMV inh 7 and Sm TGR block -14%.
Screening Nc1ccc2c(c1)-c1ccc(F)cc1C2=O returned HCMV inh 34.
Screening Cc1cccc(NC(=O)c2cc(Cl)ccc2[N+](=O)[O-])c1 returned Giardia FBPA inh 1%, Pf growth 96h 5%, Pf growth 48h inconclusive, HCMV inh -83* and Sm TGR block 4%.
`CN(c1cccc(NC(=O)c2ccc(C(C)(C)C)cc2)c1)S(C)(=O)=O` gave Giardia FBPA inh -18%, Pf growth 96h -10%, Pf growth 48h 272%, HCMV inh -82* and Sm TGR block 10%.
CC(C)(C)C(=O)Nc1cccc(-c2nc3ccccc3c(=O)o2)c1 was read as Pf growth 96h 96%, Pf growth 48h 62%, HCMV inh 11 and Sm TGR block -31%.
O=[N+]([O-])c1ccc2c(c1)oc1ccccc12 was read as Giardia FBPA inh 2%, Pf growth 48h 30%, HCMV inh -93* and Sm TGR block 11%.
CCOc1ccc2nc(N/C(N)=N/C(=S)Nc3cccc(C)c3)nc(C)c2c1 was read as Giardia FBPA inh 14%, Pf growth 96h inconclusive, Pf growth 48h inconclusive, HCMV inh -26 and Sm TGR block 6%.
Screening CC(=O)Nc1ccc(Nc2cc(C)nc3ccccc23)cc1 returned HCMV inh 27.
For CN(C)CC(O)CN1C(=O)N(CN2C(=O)N(CC(O)CN(C)C)C(=O)C2(C)C)C(C)(C)C1=O (centres undefined) the results were Giardia FBPA inh 3%, Pf growth 96h 16%, Pf growth 48h 3%, HCMV inh -62* and Sm TGR block 7%.
For C/C=C(/CCC1NCCc2c1[nH]c1ccccc21)[Si](C)(C)C (centres undefined) the results were HCMV inh 26.
Screening Fc1ccc(-n2c(-c3ccco3)nc3nc4ccccc4nc32)cc1 returned Giardia FBPA inh 0%, Pf growth 96h inconclusive, Pf growth 48h 6%, HCMV inh 2 and Sm TGR block 0%.
Screening Cc1ccc(C)c(NC(=O)CCc2nc(-c3ccc(C(C)(C)C)cc3)no2)c1 returned HCMV inh -31 and Sm TGR block 10%.
COc1ccc(CN2C(=NC(=O)C3CC3)SC3CS(=O)(=O)CC32)cc1OC (centres undefined) was read as Giardia FBPA inh 9%, Pf growth 96h 6%, Pf growth 48h -26%, HCMV inh 50 and Sm TGR block -3%.
For O=C1C=C(c2ccccc2)CO1 the results were HCMV inh 30.
For O=C1C=C2C=C[C@H]3C[C@@]2(O1)[C@H]1CCCCN31 the results were Giardia FBPA inh 1%[21.7 µM].
CCc1nn(C(CC)C(=O)NCc2ccc(OC)c(OC)c2)c(=O)c2cc3oc(C)cc3n12 (centres undefined) was read as HCMV inh -17 and Sm TGR block 5%.
COc1ccc(N(CC(=O)NCCc2ccccc2)S(=O)(=O)c2ccc(OC)c(OC)c2)cc1 was read as HCMV inh -4 and Sm TGR block 0%.
C[C@H](CO)N1C[C@H](C)[C@@H](CN(C)S(=O)(=O)c2ccc(F)cc2)OCc2cn(nn2)CCCC1=O was read as HCMV inh -24.
CN1CCC(N(C)CC(O)c2ccccc2)CC1 (centres undefined) was read as Giardia FBPA inh inconclusive, Pf growth 96h -10%, Pf growth 48h 5%, HCMV inh inconclusive and Sm TGR block 13µM*.
Cn1c(=O)c2sccc2n2c(CCCC(=O)Nc3ccc(Oc4ccc(Cl)cc4)cc3)nnc12 was read as HCMV inh -76* and Sm TGR block 2%.
CC(/C=N/NC(=O)c1ccc(Br)cc1)=C\c1ccccc1 was read as Giardia FBPA inh -1%, Pf growth 96h inconclusive, HCMV inh -63* and Sm TGR block -7%.
Screening CCN(CC)C(=O)COn1c(SCC(=O)N(CC)CC)nc2ccccc2c1=O returned Giardia FBPA inh 4%, Pf growth 48h 0%, HCMV inh 24 and Sm TGR block 3%.
COc1ccc(-c2cccc(-c3cc(=O)oc4ccc(C(C)(C)C)cc34)c2)cc1 was read as Giardia FBPA inh -4%[89.2 µM] and HCMV inh -2.
For Cc1cc(C=O)c(C)n1-c1ccc(N2CCOCC2)c([N+](=O)[O-])c1 the results were Giardia FBPA inh -9%, Pf growth 96h 5%, Pf growth 48h -11%, HCMV inh -5 and Sm TGR block -1%.
`O=C(NCC(c1ccco1)N1CCCC1)c1ccc(Cl)c(S(=O)(=O)N2CCc3ccccc32)c1` (centres undefined) gave Pf growth 96h inconclusive, Pf growth 48h 5.9µM*, HCMV inh inconclusive and Sm TGR block inconclusive.
